Compound activity (PubChem)
The entries come from a sample that favours hits as a whole.
14-3-3 PPI – modulators of 14-3-3 gamma protein binding, primary screen, biochemical, fluorescence polarization | 14-3-3 protein gamma (Homo sapiens), P61981 | FP, 14-3-3gamma / TMR-pS259-Raf peptide binding | inhibition, % at 40 µM | 160,000 tested, 0.19% active | AID 422, 2006; in the data active = inhibition above about 30%
Target sequence (P61981 whole entry, looked up): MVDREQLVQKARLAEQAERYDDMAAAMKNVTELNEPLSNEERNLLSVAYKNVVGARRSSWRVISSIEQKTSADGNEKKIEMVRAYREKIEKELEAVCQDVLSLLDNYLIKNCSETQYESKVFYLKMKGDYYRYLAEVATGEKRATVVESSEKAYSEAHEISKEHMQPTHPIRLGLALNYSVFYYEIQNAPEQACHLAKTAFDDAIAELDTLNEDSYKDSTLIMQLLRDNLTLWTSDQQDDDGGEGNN
Each line names hits and unclear results; the compound was inactive in the other large screens; ! = a repeat was not active.

O=C(CSc1nnc(-c2cccnc2)n1Cc1ccccc1)Nc1ccccc1Cl	none
O=C(CN1C(=O)c2ccc([N+](=O)[O-])cc2C1=O)Nc1ccccc1[N+](=O)[O-]	none
CSc1nnc2c(n1)OC(c1ccc(OCc3ccccc3)cc1)Nc1ccccc1-2 (centres undefined)	14-3-3 PPI 33
Cc1cccc(-c2nnc(SCC(=O)N3CCCCC3C)o2)c1 (centres undefined)	none
CN(c1ccc(F)cc1)S(=O)(=O)c1ccc2[nH]cc(C(=O)NCc3ccccn3)c(=O)c2c1	14-3-3 PPI active
CCCOc1c(Br)cc(C2C3=C(CCCC3=O)N(CC)C3=C2C(=O)CCC3)cc1OCC	none
O=C1CC(C(=O)O)N=C(Nc2nc3ccccc3s2)N1 (centres undefined)	none
CCC(C)OC(=O)C1=C(C)NC2=C(C(=O)CC(c3ccc(OC)cc3)C2)C1c1ccc(OC)c(OC)c1 (centres undefined)	none
CC1(C)CC(=O)c2sc(N3CCCCC3)nc2C1	none
CC(C)(C)C(=O)Nc1c[nH]c(=O)[nH]c1=O	none
Cc1cccc(C(=O)Nc2cccc(NC(=O)c3cccc(C)c3)c2)c1	14-3-3 PPI 45
COc1ccc(C2C(C(=O)OCc3ccccc3)=C(C)NC3=C2C(=O)CC(C)(C)C3)cc1Br (centres undefined)	none
O=C(Cc1cccc2ccccc12)OCC(=O)c1ccc([N+](=O)[O-])cc1	none
CCC(=O)N1CCc2cc(S(=O)(=O)N3CCCCC3c3cccnc3)ccc21 (centres undefined)	none
O=C(CN1C(=O)c2ccc([N+](=O)[O-])cc2C1=O)Nc1ccc(Br)cc1C(=O)O	none
OCCN1CCOCCN(CCO)CCN(CCO)CC1	14-3-3 PPI 147!
Cc1cc(=O)oc(C)c1C(=O)NCc1ccccn1	14-3-3 PPI 44.5!
COc1ccc(OCC(=O)NCc2cc(-c3nn(C)c(=O)c4ccccc34)ccc2C)cc1	none
CCOC(=O)C1=CN(c2ccc(C)cc2)C=C(C(=O)OCC)C1c1cccc(F)c1	none
COC(=O)c1ccccc1NC(=O)C1c2ccccc2C(=O)N(C)C1c1ccc(OC)c(OC)c1 (centres undefined)	none
CCOC(=O)C1C(=O)C=C(c2ccc(C)cc2)CC1c1ccccc1OC (centres undefined)	none
CCN1C2=C(C(=O)CC(C)(C)C2)C(c2ccc(O)cc2)C2=C1CC(C)(C)CC2=O	14-3-3 PPI 102
O=C(C[n+]1cccc(Br)c1)c1ccccc1	none
C=CCSc1nnc2c(n1)OC(c1ccc(C)cc1)Nc1ccccc1-2 (centres undefined)	14-3-3 PPI 33
O=[N+]([O-])c1cc(Cl)cc(C=Nc2ccc(Cl)c(-c3nc4ccccc4o3)c2)c1O	none
O=C(C1CCN(S(=O)(=O)c2cccc3nsnc23)CC1)N1CCN(C2CCCCC2)CC1	none
Cc1ccc(C(=O)Nc2ccc(O)c(-c3nc4ccccc4s3)c2)cc1[N+](=O)[O-]	none
Clc1ccc(CSc2nnc3c(n2)OC(c2ccncc2)Nc2ccccc2-3)cc1 (centres undefined)	none
COc1ccc(C(=O)CSc2nccn2C)cc1OC	none
COc1ccc2cc3cc(C(=O)NC4CCN(Cc5ccccc5)CC4)oc3nc2c1	none
C=CCSc1nnc2c(n1)OC(c1cccc(F)c1)Nc1ccccc1-2 (centres undefined)	none
CC(=O)Nc1ccc(Nc2ccccc2)c2c1C(=O)c1ccccc1C2=O	none
COCCOC(=O)C1=C(C)NC2=C(C(=O)CCC2)C1c1ccccc1Cl (centres undefined)	none
COc1ccc(C2C3=C(CCCC3=O)Nc3[nH]c(=O)[nH]c(=O)c32)cc1OC (centres undefined)	none
CN(C)c1ccc(N=Cc2nc(-c3ccccc3)oc2O)cc1	14-3-3 PPI 112
O=C(NC1CCCC1)c1ccc(Cn2c(=O)c3ccccc3n(Cc3ccc([N+](=O)[O-])cc3)c2=O)cc1	none
Cc1ccc(N(C)S(=O)(=O)c2ccc3[nH]cc(C(=O)NCc4ccccn4)c(=O)c3c2)cc1C	none
O=C(Cn1nc(-c2ccc(Cl)cc2)ccc1=O)NCCCN1CCCCC1	none
CC(C)C1N=C2c3ccccc3N=C(SCc3ccccc3Cl)N2C1=O (centres undefined)	none
CCN(CC)C(=O)C[n+]1ccc(C(N)=O)cc1	none
CC(=O)Oc1ccc(OC(C)=O)c2c1C(=O)c1ccccc1C2=O	14-3-3 PPI 69.1
O=C(CS(=O)(=O)c1cn(Cc2ccc(F)cc2)c2ccccc12)Nc1ccccc1C(F)(F)F	none
CCC1=NNc2cccc3c(OC)ccc1c23	14-3-3 PPI 141.8
C=CCSc1nnc2c(n1)OC(c1ccc(N(C)C)cc1)Nc1ccccc1-2 (centres undefined)	14-3-3 PPI 38
CCOc1ccc(C2Nc3ccccc3-c3nnc(SCC)nc3O2)cc1 (centres undefined)	none
COc1ccc2oc(=O)c(C(=O)NCc3ccccc3)cc2c1	none
CCCCNC(=O)c1nccnc1C(=O)O	none
O=C1C(Cl)=C(Cl)C(=O)N1CCOCCOCCN1C(=O)C(Cl)=C(Cl)C1=O	none
CN(C)c1ccc(-c2nc3ccccn3c2N=Cc2ccc(Cl)c([N+](=O)[O-])c2)cc1	none
Cc1ccccc1CS(=O)(=O)Cc1ccc(C(=O)NCc2ccccn2)o1	14-3-3 PPI 33.5
CCCCN(C)C(=O)c1c[nH]c2ccc(S(=O)(=O)N(C)c3ccccc3CC)cc2c1=O	none
CCn1c2ccc(Cl)cc2c2nc3ccccc3nc21	none
CC(=O)Nc1ccc(NC2=CC(=NS(=O)(=O)c3cccs3)c3ccccc3C2=O)cc1	none
COc1cc2c(cc1OC)C(C(=O)NCc1cccnc1)C(c1cccs1)N(C)C2=O (centres undefined)	none
Cc1ccc(CSc2nnc3c(n2)OC(c2ccc(C(=O)O)cc2)Nc2ccccc2-3)cc1 (centres undefined)	none
Cc1c(Cl)c(C)c([N+](=O)[O-])c(O)c1C=Nc1ccc(C(=O)O)cc1	14-3-3 PPI 45
CCOC(=O)c1ccc(NC(=O)c2oc(=O)c3ccccc3c2-c2ccc(C)cc2)cc1	none
O=C(CN(Cc1ccccc1)S(=O)(=O)c1ccc(F)cc1)NCc1ccccc1	none
CCOC(=O)Cc1ccc(N(Cc2ccc(F)cc2)S(=O)(=O)c2cc(C)ccc2C)cc1	none
O=C1c2ccccc2-c2ccc(Br)c3cccc1c23	none
Cc1ccc(-c2c(C(=O)Nc3ccc(N(C)C)cc3)oc(=O)c3ccccc23)cc1	14-3-3 PPI 39
O=C(O)c1ccc2c(c1NCCO)C(=O)c1ccccc1C2=O	14-3-3 PPI 31
Cc1nc2nc(Cc3ccccc3)[nH]n2c(=O)c1Cc1ccccc1	14-3-3 PPI 50
CSc1ccc(-c2nc3ncccn3c2Nc2ccccc2C)cc1	none
CCOC(=O)C1=C(N)N(c2cccc([N+](=O)[O-])c2)C2=C(C(=O)CC(C)(C)C2)C1c1cc(Br)cs1 (centres undefined)	none
Clc1ccc(-c2nc3ncccn3c2Nc2ccc3c(c2)OCO3)cc1	none
C=CCN(c1ccccc1)S(=O)(=O)c1ccc2[nH]cc(C(=O)NCc3ccccc3)c(=O)c2c1	none
O=C(CCCn1c(=O)c2sccc2n(Cc2cccc(F)c2)c1=O)NCc1ccco1	none
COc1ccc(C(C)=O)c2c(O)cccc12	none
Cc1nc2nc(-c3ccccc3)[nH]n2c(=O)c1Cc1ccccc1	none
Cc1cccc(N(CC(=O)Nc2c(C)cccc2C)S(=O)(=O)c2ccccc2)c1C	none
CNc1c(C(=O)O)ccc2c1C(=O)c1ccccc1C2=O	none
O=C(Cn1c(=O)n(-c2ccccc2)c(=O)c2sccc21)NCCC1=CCCCC1	none
C=CCSc1nnc2c(n1)OC(c1ccc(OC)c(OC)c1)Nc1ccccc1-2 (centres undefined)	none
Nc1c(C(=O)NC23CC4CC(CC(C4)C2)C3)sc2nc(C34CC5CC(CC(C5)C3)C4)ccc12	none
CCOC(=O)SC1=N/C(=C\c2ccc(N(C)C)cc2)C(=O)S1	none
COc1ccc(C2CC(C(F)(F)F)n3ncc(C(=O)Nc4ccccc4C)c3N2)cc1OC (centres undefined)	none
CC(=O)Nc1ccc(N=Cc2nc(-c3ccc(C)cc3)oc2O)cc1	none
